Measured values: PubChem BioAssay (NCATS)
Records with an inconclusive call do not appear. Active and inactive are the calls of the source. The call rests on the fitted dose curve; in most records, active means well fitted inhibition curve with a large enough effect; inconclusive means small, poorly fitted or top-dose-only effect; inactive means no such curve, though single readings can be large or run the other way.

Test: BET inhibitor-based combinations targeting novel dependencies in MECOM-rearranged (r) AML: HNT-34 cell line (AID 2202234); further: nearly all actives have a fitted effect of over 35% in size;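 on viability (% of control): plate controls were vehicle wells for no effect and cell-free wells for full effect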
Conditions: HNT-34 AML viability, CellTiter-Glo luminescence, 48 h; series mostly up to 46 µM
Description: Ecotropic viral insertion site 1 (EVI1) is located on chromosome 3q26.2 as part of the MECOM (MDS and EVI1 complex) locus. Under normal hematopoiesis, EVI1 is a regulator of hematopoietic stem cell maintenance and self-renewal and EVI1 levels decrease as the cells differentiate. In approximately 5-10% of de novo acute myeloid leukemia (AML) EVI1 is aberrantly expressed, including Chromosomal inv(3)(q21;q26.2) or t(3;3)(q21;q26.2) alterations (MECOM-r) that account for about 50% of AML with EVI1 overexpression 31. AMLs with high levels of EVI1 have a poor prognosis and an overall survival time averaging between 10-14 months. EVI1 overexpression confers resistance in leukemia cells, highlighting the need to develop new targeted therapies for EVI1 overexpressing AMLs. Here, we performed an unbiased chemical drug screening by evaluating the single agent activity of a collection of 2,480 oncology-focused, approved and investigational drugs (NCATS Mechanism Interrogation Plates, MIPE v5.0) against a panel of seven AML cell lines. These included four MECOM-r cell-lines (AML-191, AML-194, UCSD-AML1 and HNT-34) and three non-MECOM-r AMLs (MV4-11, OCI-AML3 and SET-2). Exploiting the mechanistic redundancy built in the library, we identified target-level sensitivities in MECOM-r AML cells and relative activity as compared to other AML subtypes.
A collection of 2480 mechanistically annotated dugs (MIPE v5.0) was used to screen four 3q26.2 rearranged AML cell lines and three non-3q26.2 rearranged AML cell lines. This library purposely exploits redundancy by including multiple inhibitors of key onco-targets, while simultaneously encompassing mechanistic diversity, targeting more than 800 distinct mechanisms of action. Briefly, cells were seeded in 5 uL of growth media using a Multidrop Combi dispenser into 1536 well white polystyrene tissue culture treated plates (Corning) at a density of 500cells/well. For each cell-line, for each of the 2480 drugs in MIPE v5.0 library, an 11-point dose curve was generated via a 1536 pin-tool. Plates were incubated for 48 hr at standard incubator conditions, covered by a stainless steel gasketed lid to prevent evaporation. Cell viability was determined by luminescence based, Cell Titer Glo assay (Promega). In detail, 3 uL of Cell Titer Glo were added to each well and plates were incubated at room temperature for 15 min with a stainless-steel lid in place. Luminescence readings were taken using a Viewlux (PerkinElmer) with a 2 s exposure time per plate. Compound dose-response curves were normalized to DMSO and empty well controls on each plate. Quantitative drug activity data from dose-response curves was determined utilizing area Under the Curve (AUC) and Z-transformed AUC (Z-AUC, a mean-centering transformation applied to each individual cell-line screened).
Potency means the concentration at half of the fitted maximal effect.

| Compound | Potency | viability (% of control) |
| --- | --- | --- |
| CCS(=O)(=O)Nc1ccc(Oc2ccc(F)cc2F)c(-c2cn(C)c(=O)c3[nH]ccc23)c1 | 0.0742 µM (active) | – |
| O=C(O)c1cccnc1 | inactive | – |
| C[C@@H]1Cc2c([nH]c3ccccc23)[C@@H](c2c(F)cc(/C=C/C(=O)O)cc2F)N1CC(C)(C)F | inactive | – |
| COC(C)(C)CCn1nc(Nc2c(C)cccc2C)c2cnc(Nc3ccc(OCCN4CCCC4)c(F)c3)nc21 | 0.0661 µM (active) | – |
| Cc1oc(=O)oc1CN1CCN(c2cc3c(cc2F)c(=O)c(C(=O)O)c2n3C(C)S2)CC1 (stereo not given) | inactive | – |
| Clc1cccc(-c2ccc(-c3nnc(CCCc4ccc5cccnc5n4)o3)cc2)c1 | inactive | – |
| O=C1NC(=O)/C(=C/c2ccc3nccc(-c4ccncc4)c3c2)S1 | 1.05 µM (active) | – |
| C[C@H]1[C@@H](OC(=O)CCC(=O)O)O[C@@H]2O[C@@]3(C)CC[C@@H]4[C@H](C)CC[C@@H]1[C@@]24OO3 | 2.95 µM (active) | – |
| O=C(NO)c1cnc(NC2(c3ccccc3)CC2)nc1 | 6.61 µM (active) | – |
| Nc1cc(C(F)(F)F)c(-c2nc(N3CCOCC3)nc(N3CCOCC3)n2)cn1 | 2.63 µM (active) | – |
| N#Cc1cccnc1N1CCN(C(=O)c2cccc(Cc3n[nH]c(=O)c4ccccc34)c2)CC1 | 0.0372 µM (active) | – |
| CC1(C)OC2=C(C(=O)c3ccccc3C2=O)[C@H](NCc2ccccc2)[C@@H]1O | 7.42 µM (active) | – |
| C=CCNC1=C2C[C@@H](C)C[C@H](OC)[C@H](O)[C@@H](C)/C=C(\C)[C@H](OC(N)=O)[C@@H](OC)/C=C\C=C(/C)C(=O)NC(=CC1=O)C2=O | 11.8 µM (active) | – |
| CCN1CCN(Cc2ccc(-c3cc4c(N[C@H](C)c5ccccc5)ncnc4[nH]3)cc2)CC1 | 2.63 µM (active) | – |
| CC(C)n1ncnc1-c1cn2c(n1)-c1ccc(O[C@@H](C)C(N)=O)cc1OCC2 | 18.6 µM (active) | – |
| COc1ccc(-c2cc(C(O)C3CCCCN3)c3ccccc3n2)cc1 (stereo not given) | 13.2 µM (active) | – |
| C=CC(=O)N1CCC(Oc2cc3c(Nc4ccc(Cl)c(Cl)c4F)ncnc3cc2OC)CC1 | 16.6 µM (active) | – |
| Cc1cc(-n2c(=O)ccc3cnc4[nH]ccc4c32)ccc1F | inactive | – |
| CC(/C=C/C(=O)NO)=C\[C@@H](C)C(=O)c1ccc(N(C)C)cc1 | 0.934 µM (active) | – |
| NS(=O)(=O)c1ccc(S(=O)(=O)Nc2cccc3c(Cl)c[nH]c23)cc1 | 1.32 µM (active) | – |

| Compound | Potency | viability (% of control) |
| --- | --- | --- |
| COc1cc2c(cc1OC(C)C)[C@H](c1ccc(Cl)cc1)N(c1ccc(N(C)CC3CCC(N4CCN(C)C(=O)C4)CC3)cc1)C(=O)C2 (stereo not given in full) | 3.72 µM (active) | – |
| Cc1ccc(NC(=O)c2ccc3c(c2)OCCO3)cc1NC(=O)c1ccc2nc(OCCN3CCCC3)ccc2c1 | 0.0456 µM (active) | – |
| CN1CCN(c2ccc3nc(-c4c(N)c5c(F)cccc5[nH]c4=O)[nH]c3c2)CC1 | 0.833 µM (active) | – |
| N=C1CCCN1Cc1[nH]c(=O)[nH]c(=O)c1Cl | inactive | – |
| Cn1nccc1Nc1nccc(-c2cc3c(s2)C(C)(C)N(CCN2CCOCC2)C3=O)n1 | 6.61 µM (active) | – |
| c1ccc(-c2cc(CCC3CCNCC3)c3ccccc3n2)cc1 | 20.9 µM (active) | – |
| Nc1nc(=S)c2[nH]cnc2[nH]1 | 3.32 µM (active) | – |
| CNc1nc(-c2ccc3c(N)n[nH]c3c2)cc(N2C[C@@H](C(=O)NC3CCCCC3)CC[C@H]2C)n1 | 13.2 µM (active) | – |
| CCc1cc2c(c(OCC(F)(F)F)c(C(=O)NC3CCN(C(=O)CO)CC3)n2C)c(=O)n1CC(=O)c1ccccc1 | 16.6 µM (active) | – |
| COc1ccc(S(=O)(=O)NCc2ccc(C(=O)NCCc3ccc(Cl)cn3)cc2)cc1 | inactive | – |
| COC(=O)/C=C/C(=O)OC | inactive | – |
| CC(=O)N1CCC(Nc2cc(C(=O)NC[C@H](O)CN3CCc4ccccc4C3)ncn2)CC1 | inactive | – |
| COC(=O)N[C@@H](C)CNc1nccc(-c2cn(C(C)C)nc2-c2cc(Cl)cc(NS(C)(=O)=O)c2F)n1 | 0.833 µM (active) | – |
| COc1cc2c(cc1OC)CN(CCc1ccc(-n3nnc(-c4cc(OC)c(OC)cc4NC(=O)c4cc(=O)c5ccccc5o4)n3)cc1)CC2 | – | 93.8% [at 0.315 µM] (inactive) |
| O=C(O)C1=CO[C@@H](O[C@@H]2O[C@H](CO)[C@@H](O)[C@H](O)[C@H]2O)[C@@H]2C(CO)=CC[C@H]12 | inactive | – |
| CCOC(=O)C1=C(C)NC(=S)NC1c1cccc(O)c1 (stereo not given) | 18.6 µM (active) | – |
| N#Cc1ccc(Cn2cncc2CN2CCN(c3cccc(Cl)c3)C(=O)C2)cc1 | 1.66 µM (active) | – |
| CCS(=O)(=O)c1ccc2oc(-c3ccc4ccccc4c3)nc2c1 | inactive | – |
| CN(C)CCCN=c1c2ccccc2n(C)c2[nH]c(=O)n(C)c(=O)c12 | 23.5 µM (active) | – |
| CC(=O)N[C@H]1[C@H](O[C@@H]2c3ccc(c(Cl)c3)Oc3cc4cc(c3O[C@@H]3O[C@H](CO)[C@@H](O)[C@H](O)[C@H]3NC(=O)CCCCCCCC(C)C)Oc3ccc(cc3Cl)C[C@H]3NC(=O)[C@H](N)c5ccc(O)c(c5)Oc5cc(O)cc(c5)[C@H](NC3=O)C(=O)N[C@H]4C(=O)N[C@H]3C(=O)N[C@@H]2C(=O)N[C@@H](C(=O)O)c2cc(O)cc(O[C@H]4O[C@H](CO)[C@@H](O)[C@H](O)[C@@H]4O)c2-c2cc3ccc2O)O[C@H](CO)[C@@H](O)[C@@H]1O | inactive | – |
